From PubChem BioAssay (NCI)
Compounds without any hit were thinned out: in the full panel of roughly 83,000, 20% have a hit.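 Method: cells in 96-well plates; compound added at one concentration; 48 h incubation; percent growth measured; values under 10 scored active.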 Values without a mark were called inactive. The source made the active and inactive calls.

The compounds below were run on A549/ATCC NSCLC (assay: NCI-60 one-dose screen, 48 h (100 = growth as untreated, 0 = no growth, -100 = all killed)). Conditions: 10 µM unless noted.
In the case of `O=C(c1ccccc1)c1ccc2nc(-c3ccc(F)cc3)[nH]c2c1`, the growth is reported as 82.2%.
With `CC1(C)CC[C@]2(C(=O)O)CC[C@]3(C)C(=CCC4[C@@]5(C)C[C@@H](O)[C@@H]6OC(c7ccc(F)cc7)OC[C@@]6(C)C5CC[C@]43C)C2C1` (stereo partly drawn) the growth was 17%.
`N/C(=N\c1nc2ccccc2s1)NC(=O)Nc1ccc(Cl)cc1Cl` was tested, and the growth was -85.4% (active).
Work on `CCCCSc1nc(Nc2ccc(S(N)(=O)=O)cc2)c(C#N)c(-c2cc(OC)c(OC)c(OC)c2)n1` yielded a growth of 32.2%.
`O=C(COc1ccc2c(c1)CCCC(=O)N2)NCc1ccccc1` showed a growth of 103%.
For `Nc1nc(-c2ccccc2)c(N=Nc2ccc([N+](=O)[O-])cc2Cl)s1`, the growth was 89.8%.
`CC1(C)CC[C@]2(C(=O)O)CC[C@]3(C)C(=CCC4[C@@]5(C)C[C@@H](O)[C@@H]6OC(c7cccc(Br)c7)OC[C@@]6(C)C5CC[C@]43C)C2C1` (stereo partly drawn) showed a growth of 23%.
`C#CCOc1ccc(/C=N/Nc2nc(-c3cc4cc(OC)ccc4oc3=O)cs2)cc1OC` was tested, and the growth was 10%.
Work on `N#Cc1c(NCc2ccccc2)n[nH]c1Nc1ccccc1` yielded a growth of 31.6%.
Compound `COc1cc2oc(-c3cccc(C(=O)Nc4ccc(Cl)cc4)c3)cc(=O)c2c(OCC(=O)N[C@@H](Cc2ccccc2)C(=O)O)c1OC` has a growth of 106%.
In the case of `Cn1cc(-c2cc3nc(-c4c[nH]c5ccc(Cl)cc45)cc(N)n3n2)c2ccccc21`, the growth is reported as -75% (active).
Compound `C#C[C@]1(O)CC[C@H]2[C@@H]3CC=C4c5sc(-c6ccc([N+](=O)[O-])cc6)nc5CC[C@]4(C)[C@H]3CC[C@@]21C` has a growth of 29.6%.
For `O=C(CSc1nc2ccccc2c(=O)[nH]1)NCCN1CCCCC1`, the growth was 100%.
In the case of `C#CCOc1cc(N(CC)CC)ccc1C(C(=O)NC(C)(C)C)N(C(=O)C1CCc2cc(F)ccc2O1)c1ccc(F)c(Cl)c1` (stereo not drawn), the growth is reported as 65.9%.
`O=c1oc2ccccc2cc1-c1csc(N2N=C(c3ccccc3)CC2c2ccc(N3CCOCC3)cc2)n1` (stereo not drawn) was tested, and the growth was 114%.
With `Cn1cc(-c2cc(N)n3nc(-c4cn(C)c5ncccc45)cc3n2)c2cccnc21` the growth was 51.9%.
`COc1ccc(-c2ccnc(SCc3cc4cc(OC)ccc4[nH]c3=O)n2)cc1` gave a growth of 20.2%.
Work on `CCOc1ccc(-c2c(C#N)c(-c3ccc(Cl)cc3)nc3n[nH]c(-c4ccc(Cl)cc4)c23)cc1OC` yielded a growth of 55.4%.
`CN(C)c1ccnc(NCCCSC(c2ccccc2)(c2ccccc2)c2ccccc2)c1` showed a growth of 48.4%.
Work on `O=C(Cn1c(/C=C/c2ccccc2)nc2ccccc2c1=O)Nc1ccccc1` yielded a growth of 38.2%.
Work on `O=C(O)c1cccc(-c2ccc(/C=N/NC(=O)c3[nH]c4ccc(Br)cc4c3-c3ccccc3)s2)c1` yielded a growth of 68.9%.
In the case of `C#CCOc1cc(N(CC)CC)ccc1C(C(=O)NC(C)(C)C)N(C(=O)C1CCc2cc(F)ccc2O1)c1cc(C)cc(C)c1` (stereo not drawn), the growth is reported as 36.1%.
Work on `COc1cc2c(c(OC)c1OC)C(=O)CC(c1cccc(NC(=O)c3cc(NC(=O)[C@@H](N)CO)ccc3C)c1)O2` (stereo partly drawn) yielded a growth of 102%.
Compound `C#CCOc1ccc(/C=N/Nc2nc(-c3ccc(F)cc3)cs2)cc1OC` has a growth of 72.9%.
`Cc1cc2c(cc1Cl)C(=O)/C(=C/c1ccc(F)cc1)O2` was tested, and the growth was 103%.
For `Cn1cc(-c2cc3nc(-c4cn(C)c5ncccc45)cc(N)n3n2)c2cc(Cl)ccc21`, the growth was -4.13% (active).
For `COc1ccc2[nH]cc(-c3cc(N)n4nc(-c5cn(C)c6ccccc56)cc4n3)c2c1`, the growth was -75.6% (active).
Work on `COc1ccc(Cc2nn(CC(=O)N/N=C/c3ccc(F)cc3)c(=O)c3c(C)noc23)cc1` yielded a growth of 14%.
In the case of `Cc1ccc(NCC(=O)Cn2cc(COc3ccc(C=Nc4cnc5ccccc5c4)cc3)nn2)cc1`, the growth is reported as 103%.
`Cc1cccc(NC(=O)CN2CCN(c3ncnc4c3cnn4-c3ccccc3)CC2)c1` gave a growth of 97%.
Compound `Cn1cc(-c2nc(N)nnc2-c2c[nH]c3ccc(F)cc23)c2cc(Br)cnc21` has a growth of 11.1%.
Work on `COc1ccc2[nH]cc(-c3nnc(N)nc3-c3cn(C)c4ncc(Br)cc34)c2c1` yielded a growth of 84.3%.
For `COc1ccc(NC(=O)[C@H](C)N)cc1C(=O)Nc1cccc(C2CC(=O)c3c(cc(OC)c(OC)c3OC)O2)c1` (stereo partly drawn), the growth was 93.4%.
In the case of `CC1(C)CC[C@]2(C(=O)O)CC[C@]3(C)C(=CCC4[C@@]5(C)C[C@@H](O)[C@@H]6OC(c7ccco7)OC[C@@]6(C)C5CC[C@]43C)C2C1` (stereo partly drawn), the growth is reported as 18.3%.
Compound `COc1ccc2c(c1)c(/C=N/Nc1ccc3ccccc3n1)cn2C` has a growth of 14.9%.
`Cc1ccc(S(=O)(=O)c2nc(S(=O)(=O)c3ccc(C)cc3)c(N3CCN(C)CC3)s2)cc1` showed a growth of 59.5%.
`COc1cc2c(c(OC)c1OC)C(=O)CC(c1cccc(NC(=O)c3cc(NC(=O)[C@H](C)N)ccc3Cl)c1)O2` (stereo partly drawn) showed a growth of 56%.
For `Cc1ccc(C(=O)C(c2c[nH]c3ccccc23)c2c[nH]c3ccccc23)cc1`, the growth was 49%.
